Measurements published in ChEMBL document CHEMBL3988442, “University of Dundee, Small-Polar-MMV Screening Library” (2021).
Out of some 38,000 compounds screened, about 1,200 (3.2%) showed an effect of 50% or more. The median lay at about -58%. What follows is part of a selection rich in strong results, with near analogues and random picks from the rest.

tested on: Plasmodium falciparum; experiment: Calibr Malaria Delayed Death Assay SOP; assay type: functional, organism-based; design: scale not given: in the data most compounds retested in dose-response had high values; conditions: concentration 4.99e-06 (unit not given; other assays of the set use mol/L)

Compound	Percent Effect
Cc1nn(C)c(C)c1CN1CCNCC1	-151.9%
O=C(N1CCCC(n2cncn2)C1)C1(c2cccc(F)c2)CCC1 (stereo not drawn)	-129.3%
OC(CN1CCN(CC2CCCCC2)CC1)c1ccccc1 (stereo not drawn)	2.939%
Cl.OC(CNCc1ccccc1C(F)(F)F)c1ccccc1 (stereo not drawn)	81.89%
N#CCCN(CCC#N)Cc1ccc(Br)c2cccnc12	-154.3%
Cc1cc(Br)ccc1C(=O)NCCN1CCCCCC1	28.4%
Cn1cc(CN2CCCN(CCCc3ccccc3)CC2)cn1	-23.65%
CCc1nnc(SCc2nonc2C)n1C	-83.75%
Cc1cc(NCCC(=O)NC2CCCCC2)nc(-c2ccncc2)n1	-22.05%
Cc1cnn(Cc2ccc(NC(=O)N3CCCC3)cc2)c1	-108.6%
Cn1cc(C2CCCN2C(=O)c2cnc(-c3ncccn3)s2)cn1 (stereo not drawn)	-23.4%
COCCOCC(=O)Nc1ccnn1-c1ccc(Cl)cc1	-102.7%
Cc1ccc(C(=O)N2CC(=O)N(Cc3cccs3)CC(O)C2)cc1 (stereo not drawn)	-71.11%
O=C(Cc1ccccc1Cl)NCCN1CCC(c2cccs2)CC1	62.17%
Cc1nc(CN2CCCCC2Cn2cncn2)nc2ccccc12 (stereo not drawn)	-55.02%
CCC[C@@H]1CN(C(=O)c2ccccc2-c2ccccc2)C[C@H]1N(C)C	18.3%
NCCn1cc(C(=O)N2CCCCCC2c2cccc(F)c2)nn1 (stereo not drawn)	-109.1%
O=c1[nH]cnc2[nH]c(N3CCCCC3)nc12	-26.61%
CN(C)c1cc(C(=O)NCc2cccnc2-n2cncn2)ccn1	-24.53%
Clc1ccc(C2(CNC3=NCCN3)CCCC2)cc1.I	83.48%
O=C(C1CCOCC1)N1C[C@H](OCc2cccnc2)[C@H]2COC[C@H]21	-121.2%
CCc1cccc(N2CCC(NC(=O)CCNC(N)=O)CC2)c1	-70%
CC(C)N(C)Cc1cnc2n1CCN(C(=O)Cc1ccccn1)C2.O=C(O)C(F)(F)F.O=C(O)C(F)(F)F	-6.542%
Cn1ccnc1CN1CCCCC1c1nc(-c2ccccc2)no1 (stereo not drawn)	-149.2%
Cc1ccc(C)c(Oc2cc(-n3nc(C)c(C#N)c3N)nc(C)n2)c1	-175%
CS(=O)(=O)NC1CCN(CCc2ccccc2)CC1	-29.4%
CCNC(=O)[C@@H]1C[C@H](N)CN1c1cc(C(F)(F)F)nc(N(C)C)n1	19.6%

Compound	Percent Effect
Cc1cccc(C2CCCN(C(=O)c3ccncc3)C2)n1 (stereo not drawn)	-31.2%
CC(C)(C)n1cc(C2=CCN(CCN3CCCCCC3)CC2)cn1	70.18%
O=C(NCCn1cccn1)c1ccn(-c2cccc(F)c2)n1	-72.56%
CCCN1CCCN(S(=O)(=O)c2cnc3onc(C)c3c2)CC1	-59.23%
Cc1cc(S(=O)(=O)NCC2CNCCOC2)c(C)cc1Cl (stereo not drawn)	75.13%
Cc1ccccc1N1CCN(c2nc(N(C)C)nc3c2CCNC3)CC1	36.34%
Cn1cc(CNCCOc2ccc(F)c(F)c2)c(-c2cccnc2)n1	53.44%
CCCNc1ccc(C(=O)NCCc2ccc(Cl)cc2)cn1	-35.94%
O=C(O)C(F)(F)F.O=C(O)C(F)(F)F.O=C(O)C(F)(F)F.c1cnc(N2CCC3(CCN(Cc4cccnc4)CC3)CC2)nc1	-79.89%
Cc1noc([C@H]2CC[C@@H]3[C@@H](CCN3c3ncccn3)O2)n1	-94.2%
Cc1cc2nc(-c3cn(C4CCNCC4)nn3)[nH]c2cc1C	87.17%
CN(C)CC(=O)N1CCC2(CCc3ccc(-c4ccncc4)cc32)CC1.O=C(O)C(F)(F)F.O=C(O)C(F)(F)F	-49.14%
C=C(C)CN1CCCC(NS(C)(=O)=O)C1 (stereo not drawn)	-112.5%
O=C1CC(c2ccc(O)cc2)c2sc(C(=O)O)c(-c3ccccc3)c2N1 (stereo not drawn)	-164.8%
Fc1ccc(CN2CCC3(CC2)CCN(Cc2nccs2)CC3)cc1.O=C(O)C(F)(F)F.O=C(O)C(F)(F)F	86.13%
CCc1nc(C(=O)N2CCOCC2)nn1-c1ccccc1Cl	-27.32%
CCC(CC)CN1CCC2(CCCN(c3ncccn3)C2)C1 (stereo not drawn)	60.59%
Cc1cc(CN2CCC(c3nccn3C(C)C)CC2)ccc1F	18.24%
CC(C)(O)CSCCNCc1ccc(Cl)c2cccnc12	66.02%
CC(NCCNS(=O)(=O)c1cccc(Cl)c1)C1CCOCC1 (stereo not drawn)	24.26%
O=C(c1cscn1)N1CCc2ncc(Cn3cncn3)n2CC1	-88.92%
Fc1ccc(CN2CCC3(CC2)CCN(c2ncccn2)CC3)cc1.O=C(O)C(F)(F)F.O=C(O)C(F)(F)F	52.71%
COc1ccccc1CCNC(=O)N1CCC(n2cncn2)CC1	-50.18%
CCSc1nnc([C@@H](N)CC(C)C)o1.Cl	-105.7%
COc1ccc2c(ccn2CCC(=O)/N=c2\[nH]nc(C3CCCO3)s2)c1 (stereo not drawn)	-157%
CN(Cc1ccco1)[C@@H]1CN(Cc2cccnc2)C[C@@H]2CCCO[C@@H]21.O=C(O)C(F)(F)F.O=C(O)C(F)(F)F.O=C(O)C(F)(F)F	27.09%
